In PubChem BioAssay (NCI):
Compounds without any hit were thinned out: in the full panel of roughly 79,000, 15% have a hit. Values without a mark were called inactive. The source made the active and inactive calls. Rule as the data show it: active = growth inhibition above about 70%; inactive = the rest.

How the values were obtained:
[1] = NCI Yeast Anticancer Drug Screen. Data for the rad52 strain (AID 147);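 also: 0% = growth of vehicle-treated control cultures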; details: S. cerevisiae rad52 mutant growth inhibition, hits give high values
Method in brief: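 Measured: yeast growth inhibition. System: strain with a defined DNA damage repair alteration. Reference: vehicle-treated control cultures.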

[2] = NCI Yeast Anticancer Drug Screen. Data for the wt1 strain (AID 149);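 also: 0% = growth of vehicle-treated wt1 cultures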; details: S. cerevisiae wt1 strain (SPY 50644) growth inhibition, hits give high values
Method in brief: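 Vehicle-normalised growth inhibition; strain wt1; compound exposure.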

[3] = NCI Yeast Anticancer Drug Screen. Data for the rad50EPP+ strain (AID 151);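 also: 0% = growth of vehicle-treated control cultures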; details: S. cerevisiae rad50 mutant strain, hits give high values
Method in brief: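 One strain with a rad50 alteration (rad50EPP+) was compound-treated, its growth then compared to that of vehicle controls.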

[4] = NCI Yeast Anticancer Drug Screen. Data for the mgt1 strain (AID 153); details: S. cerevisiae mgt1 mutant growth inhibition, hits give high values
Method in brief: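 After exposure of the mgt1 yeast mutant to compound, growth was measured and reported as inhibition compared with vehicle controls.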

[5] = NCI Yeast Anticancer Drug Screen. Data for the rad50 strain (AID 155);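 also: 0% = growth of vehicle-only cultures of the same strain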; details: S. cerevisiae rad50 strain growth inhibition, hits give high values
Method in brief: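 A DNA repair-deficient yeast mutant serves as the test organism; compound-induced growth inhibition is calculated against vehicle-treated cells.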

[6] = NCI Yeast Anticancer Drug Screen. Data for the mec2-1 strain (AID 157); details: S. cerevisiae mec2-1 strain, hits give high values
Method in brief: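 Test agents were screened against the mec2-1 yeast strain, with defined DNA repair or cell cycle alteration. Growth was scored as inhibition against vehicle-only controls.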

[7] = NCI Yeast Anticancer Drug Screen. Data for the rad14 strain (AID 159);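 also: 0% = growth of vehicle-treated control cultures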; details: S. cerevisiae rad14 strain growth inhibition, hits give high values
Method in brief: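 Vehicle-treated cultures served as the baseline for growth inhibition of a DNA repair-mutant yeast strain exposed to each compound.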

[8] = NCI Yeast Anticancer Drug Screen. Data for the sgs1 mgt1 strain (AID 161);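 also: 0% = growth of cultures given vehicle only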; details: S. cerevisiae sgs1 mgt1 strain, hits give high values
Method in brief: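 Genetically altered yeast, compound exposure, growth inhibition relative to vehicle.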

[9] = NCI Yeast Anticancer Drug Screen. Data for the CLN2oe strain (AID 163);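 also: 0% = growth of vehicle-only control cultures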; details: S. cerevisiae CLN2oe strain, hits give high values
Method in brief: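 Here, growth inhibition in a cell-cycle-altered yeast strain after compound exposure was quantified against vehicle control growth.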

[10] = NCI Yeast Anticancer Drug Screen. Data for the cln2 rad14 strain (AID 165);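 also: 0% = growth equal to vehicle treated cultures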; details: S. cerevisiae cln2 rad14 strain, hits give high values
Method in brief: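 Growth of compound-exposed yeast (cln2 rad14 genotype) measured and expressed as inhibition relative to vehicle.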

[11] = NCI Yeast Anticancer Drug Screen. Data for the bub3 strain (AID 167); details: S. cerevisiae bub3 mutant strain, hits give high values
Method in brief: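 Inhibition values come from growth of compound-treated mutant yeast normalised to vehicle-treated controls.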

[12] = NCI Yeast Anticancer Drug Screen. Data for the wt2 strain (AID 169);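 also: 0% = growth of vehicle-treated yeast cultures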; details: S. cerevisiae wt2 strain growth inhibition, hits give high values
Method in brief: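 Genetically defined yeast strains from a DNA-repair/cell-cycle panel were used. Compound-exposed yeast growth was measured, and the inhibition was calculated relative to vehicle treatment.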

[13] = NCI Yeast Anticancer Drug Screen. Data for the mlh1 strain (AID 171);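 also: 0% = growth of vehicle-treated control cultures of the same strain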; details: S. cerevisiae mlh1 strain growth inhibition, hits give high values
Method in brief: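 Here the genetically defined yeast mutant is grown with each compound, and the extent to which its growth falls below that of vehicle-exposed cells is reported.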

[14] = NCI Yeast Anticancer Drug Screen. Data for the sgs1 strain (AID 173);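 also: 0% = growth of vehicle-only control cultures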; details: S. cerevisiae sgs1 mutant, hits give high values
Method in brief: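 Relative growth inhibition, referenced to vehicle, was determined in a yeast strain with a defined alteration affecting DNA damage repair or cell cycle control after compound exposure.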

[15] = NCI Yeast Anticancer Drug Screen. Data for the rad18 strain (AID 177); details: S. cerevisiae rad18 mutant growth inhibition, hits give high values
Method in brief: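 Screen uses a yeast strain with a defined lesion in DNA damage repair; compound effect is read as loss of growth compared to untreated vehicle cultures.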

[16] = at 5.0 µM (retest, dose inferred, filed as 0.5)
[17] = at 50.0 µM (retest, dose inferred, filed as 5.0)

N#CC(C#N)=NNc1ccc(S(=O)(=O)O)cc1
growth inhibition ([1]; at 1.2 µM): -6% | growth inhibition ([1]; at 3.7 µM): 3% | growth inhibition ([1]; at 11.0 µM): 4% | growth inhibition ([1]; at 33.0 µM): 14% | growth inhibition ([1]; at 100.0 µM): 4% | growth inhibition ([2]; at 1.2 µM): -19% | growth inhibition ([2]; at 3.7 µM): -18% | growth inhibition ([2]; at 11.0 µM): -19% | growth inhibition ([2]; at 33.0 µM): -14% | growth inhibition ([2]; at 100.0 µM): -3% | growth inhibition ([3]; at 1.2 µM): 2% | growth inhibition ([3]; at 3.7 µM): 2% | growth inhibition ([3]; at 11.0 µM): 19% | growth inhibition ([3]; at 33.0 µM): -4% | growth inhibition ([3]; at 100.0 µM): 9% | growth inhibition ([4]; at 1.2 µM): 3% | growth inhibition ([4]; at 3.7 µM): 1% | growth inhibition ([4]; at 11.0 µM): -3% | growth inhibition ([4]; at 33.0 µM): 7% | growth inhibition ([4]; at 100.0 µM): 9% | growth inhibition ([5]; at 1.2 µM): -20% | growth inhibition ([5]; at 3.7 µM): -27% | growth inhibition [5, 16]: 85% (active) | growth inhibition ([5]; at 11.0 µM): -25% | growth inhibition ([5]; at 33.0 µM): -26% | growth inhibition [5, 17]: 99% (active) | growth inhibition ([5]; at 50.0 µM): 19.3% | growth inhibition ([5]; at 100.0 µM): -9% | growth inhibition ([6]; at 1.2 µM): -20% | growth inhibition ([6]; at 3.7 µM): -22% | growth inhibition [6, 16]: 93% (active) | growth inhibition ([6]; at 11.0 µM): -29% | growth inhibition ([6]; at 33.0 µM): -24% | growth inhibition [6, 17]: 99% (active) | growth inhibition ([6]; at 50.0 µM): 17.7% | growth inhibition ([6]; at 100.0 µM): -28% | growth inhibition ([7]; at 1.2 µM): 11% | growth inhibition ([7]; at 3.7 µM): 13% | growth inhibition ([7]; at 11.0 µM): 3% | growth inhibition ([7]; at 33.0 µM): 2% | growth inhibition ([7]; at 100.0 µM): 23% | growth inhibition [8, 16]: -2% | growth inhibition [8, 17]: 32% | growth inhibition ([8]; at 50.0 µM): 22.8% | growth inhibition ([9]; at 1.2 µM): -17% | growth inhibition ([9]; at 3.7 µM): -12% | growth inhibition ([9]; at 11.0 µM): -11% | growth inhibition ([9]; at 33.0 µM): -19% | growth inhibition ([9]; at 100.0 µM): -24% | growth inhibition [10, 16]: 0% | growth inhibition [10, 17]: 23% | growth inhibition ([10]; at 50.0 µM): 17.9% | growth inhibition ([11]; at 1.2 µM): -30% | growth inhibition ([11]; at 3.7 µM): -29% | growth inhibition [11, 16]: 17% | growth inhibition ([11]; at 11.0 µM): -30% | growth inhibition ([11]; at 33.0 µM): -29% | growth inhibition [11, 17]: 28% | growth inhibition ([11]; at 50.0 µM): 24.1% | growth inhibition ([11]; at 100.0 µM): -26% | growth inhibition ([12]; at 1.2 µM): -15% | growth inhibition ([12]; at 3.7 µM): -18% | growth inhibition ([12]; at 11.0 µM): -6% | growth inhibition ([12]; at 33.0 µM): -17% | growth inhibition ([12]; at 100.0 µM): -7% | growth inhibition ([13]; at 1.2 µM): 3% | growth inhibition ([13]; at 3.7 µM): 5% | growth inhibition ([13]; at 11.0 µM): 5% | growth inhibition ([13]; at 33.0 µM): 11% | growth inhibition ([13]; at 100.0 µM): 41% | growth inhibition ([14]; at 1.2 µM): -8% | growth inhibition ([14]; at 3.7 µM): -9% | growth inhibition ([14]; at 11.0 µM): -7% | growth inhibition ([14]; at 33.0 µM): 10% | growth inhibition ([14]; at 100.0 µM): 11% | growth inhibition ([15]; at 1.2 µM): 2% | growth inhibition ([15]; at 3.7 µM): -6% | growth inhibition ([15]; at 11.0 µM): 5% | growth inhibition ([15]; at 33.0 µM): 1% | growth inhibition ([15]; at 100.0 µM): 2%
